# Data published in PubChem BioAssay AID1851 (National Center for Advancing Translational Sciences (NCATS), 2009).
# Several values for one entry are separate records, joined by “and”; a condition that tells them apart may be missing. Equal values may be shown once. The whole screen tested about 16,000 compounds, of which about 2,600 (16%) were called active. Not shown: some 20% with an inconclusive outcome. The list is a sample of the results. Unmarked numbers belong to inactive results. Calls follow the shape of the dose curve; as a rule, active = well fitted curve in the direction sought with a large enough effect; inconclusive = small, poorly fitted or top-dose-only effect, or effect the other way; inactive = no such curve, though single readings can be large or run the other way.
# Biological target: Cytochrome P450 2D6 (Homo sapiens) (UniProt P10635)
# Test: Cytochrome panel assay with activity outcomes
# Conditions: recombinant CYP, pro-luciferin dealkylation, luminescence, p450-cyp2d6; series mostly up to 57.1 µM; activity, negative = inhibition: at the top concentration
# % is scaled to controls: 0 for no effect and ±100 for the full control effect.
# Sequence of Cytochrome P450 2D6 (Homo sapiens) (P10635 whole entry, looked up): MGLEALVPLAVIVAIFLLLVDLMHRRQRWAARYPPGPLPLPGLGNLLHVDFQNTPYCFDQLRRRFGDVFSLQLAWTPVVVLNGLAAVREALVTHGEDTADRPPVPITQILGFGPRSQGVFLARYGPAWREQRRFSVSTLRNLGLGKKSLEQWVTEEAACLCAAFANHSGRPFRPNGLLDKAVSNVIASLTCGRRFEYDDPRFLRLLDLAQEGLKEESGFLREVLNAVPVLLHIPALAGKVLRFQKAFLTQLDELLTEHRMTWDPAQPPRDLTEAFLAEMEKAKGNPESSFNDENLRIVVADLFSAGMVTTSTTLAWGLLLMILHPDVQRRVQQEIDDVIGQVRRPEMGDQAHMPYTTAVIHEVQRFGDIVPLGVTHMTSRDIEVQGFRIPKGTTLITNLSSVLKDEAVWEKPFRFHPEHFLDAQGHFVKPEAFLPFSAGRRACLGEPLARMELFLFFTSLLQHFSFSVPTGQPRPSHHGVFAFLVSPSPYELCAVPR
Structure (SMILES),"activity, negative = inhibition",AC50
CN(CCc1ccc(Cl)c(Cl)c1)CCN1CCCCCC1,,0.126 µM (active)
O=S1(=O)C=C(N2CCOCC2)c2ccccc21,-18.5%,
CCOC(=O)C1CCCN(C(=O)c2sc3nc(-c4ccc(OC)cc4)cn3c2C)C1 (stereo unspecified),1.59%,
COc1ccc(CCNC(=O)CCN2C(=O)C(C)Oc3ccc(C)cc32)cc1OC (stereo unspecified),-5.38%,
CC(C)N1CCN(c2ccc(OC[C@@H]3CO[C@@](Cn4cncn4)(c4ccc(Cl)cc4Cl)O3)cc2)CC1,-9.52% [at 25.6 µM],
COC(=O)c1ccccc1N/C=C1\CCc2c(c(C)nn2-c2ccccn2)C1=O,2.73%,
CCOC(=O)C1CN(S(=O)(=O)c2cccc(C(F)(F)F)c2)c2cc(CC(=O)OC)ccc2O1 (stereo unspecified),-21.1%,
CCOC(=O)C1=C(C)NC(=O)NC1c1ccoc1 (stereo unspecified),12%,
Cn1cc(-c2nc3cncnc3n(CCN)c2=O)c2ccccc21,-6.64%,
Cc1ccnc(NS(=O)(=O)c2ccc(NC(=O)C3CCCNC3=O)cc2)n1 (stereo unspecified),8.52%,
COc1ccc2oc(-c3ccc(C)c(NC(=O)c4ccc(N5CCOCC5)c([N+](=O)[O-])c4)c3)nc2c1,-9.69%,
Clc1ccc(CSc2ncnc3c2ncn3[C@@H]2CCCCO2)cc1,-9.38% [at 11.4 µM],
CCN(CC)C(=O)Cn1cc(/C=C(\C#N)C(=O)N2CCN(c3ccccc3)CC2)c2ccccc21,-15.9%,
O=C(CSc1ccc(Cl)cc1)Nc1cccc(NC(=O)c2ccco2)c1,,6.31 µM (active)
CCCNC(=O)c1c(C)cc(=O)oc1C,-29%,
N#Cc1ccc(C(c2nnnn2Cc2ccccc2)N2CCCC2)cc1 (stereo unspecified),,7.94 µM (active)
COC(=O)[C@@]1(Cc2ccc(F)cc2)[C@@H]2C(=CC(=O)[C@H]2CC(=O)C(=O)N2CCCC2)CN1C(=O)c1ccccc1,-13.8%,
O=c1cc(-c2ccccc2)[nH]c2nc(Cl)ccc12,3.36%,

Structure (SMILES),"activity, negative = inhibition",AC50
O=C(NNC(=O)c1ccncc1)c1ccncc1,-4.63% [at 11.4 µM],
Cc1ccc(NC(=O)CCC(=O)c2ccc(F)cc2)cc1Cl,-10.9%,
O=C(Nc1ccccc1)N1CCC2(CC1)CCN(C(=O)c1cnccn1)CC2,1.86%,
CSc1nc2ccccc2cc1/C=C(\C#N)c1cccc(Cl)c1,-24.3%,
O=C(O)[C@@H]1CS[C@@]2(CCCN(Cc3ccccc3)C2)N1,-2.15% [at 11.4 µM],
CCCC(C(=O)OCCN(CC)CC)(c1ccccc1)c1ccccc1,,63.1 nM (active) and 15.8 nM (active)
COc1ccc(-c2nc3cnc(Oc4cccc(Cl)c4)nc3n(C[C@H]3CCCO3)c2=O)cc1,5.96%,
Nc1ccc(S(=O)(=O)NC(=O)c2ccccc2)cc1,,inactive
C#CCCCO/N=C1/[C@H]2O[C@@H]2[C@@H](O)[C@H]2[C@H]1CCn1c(=O)n([C@@H](CC)c3ccccc3)c(=O)n12,-15.4% [at 11.4 µM],
c1csc(CNc2ncnc3ccc(-c4ccoc4)cc23)c1,,15.8 µM (active)
N#C/C(=C\NC(=S)c1ccncc1)c1nc2ccccc2s1,-9.99% [at 11.4 µM],
O=C(Nc1cc2ccccc2oc1=O)C1CCCCC1,-12.9%,
COC(=O)c1ccccc1NC(=O)C(CCS(C)(=O)=O)NC(C)=O (stereo unspecified),4.08%,
O=C(CN(c1ccccc1)S(=O)(=O)c1ccccc1)NCCSCc1ccco1,,15.8 µM (active)
COc1ccc(COC(=O)N/N=C2/C[C@@H](O)[C@@H](O)[C@@H]3[C@@H]4C(=O)N([C@@H](C)c5ccccc5)C(=O)[C@H]4CC[C@@H]23)cc1,-8.23% [at 11.4 µM],
c1ccc(CSc2nnc(-c3sccc3-n3cccc3)o2)cc1,,14.1 µM (active)
Cc1ccccc1-c1ccc2ncnc(-n3ccnc3)c2c1,,25.1 µM (active)
CCN(CC)C(=O)CSc1nnc(-c2ccco2)n1N,-28.2%,
